B-score data for 103 compounds are collected here from PubChem BioAssay AID488975 (Johns Hopkins Ion Channel Center, 2010).

SMILES strings stand for the structures. Out of some 310,000 compounds screened, about 2,600 (0.84%) were called active.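 How the source made its calls: active means B-score over 3 SD under the library average, and starting fluorescence ratio not unusually high; inactive means the rest.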 The entries come from a sample that favours actives as a whole.

Chain of High affinity choline transporter 1 (Homo sapiens) (Q9GZV3 whole entry, looked up): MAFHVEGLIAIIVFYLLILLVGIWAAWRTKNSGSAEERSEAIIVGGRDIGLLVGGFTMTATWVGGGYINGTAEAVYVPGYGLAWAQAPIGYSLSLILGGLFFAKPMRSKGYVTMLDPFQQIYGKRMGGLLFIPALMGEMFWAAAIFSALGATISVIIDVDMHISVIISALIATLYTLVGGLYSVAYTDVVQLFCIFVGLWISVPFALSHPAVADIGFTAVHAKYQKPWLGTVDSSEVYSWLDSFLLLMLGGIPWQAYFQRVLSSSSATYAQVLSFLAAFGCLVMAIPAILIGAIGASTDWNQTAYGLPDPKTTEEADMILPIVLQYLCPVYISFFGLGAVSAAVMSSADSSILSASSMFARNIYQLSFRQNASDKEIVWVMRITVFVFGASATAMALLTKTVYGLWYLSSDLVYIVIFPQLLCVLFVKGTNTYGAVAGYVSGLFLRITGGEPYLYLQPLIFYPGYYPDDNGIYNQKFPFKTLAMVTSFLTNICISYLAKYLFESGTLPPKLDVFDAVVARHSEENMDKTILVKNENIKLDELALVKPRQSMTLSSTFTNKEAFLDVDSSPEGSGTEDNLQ

The test addresses High affinity choline transporter 1 (Homo sapiens) (UniProt Q9GZV3). Put plainly: inhibitors of human choline transporter CHT (AID 488975).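 On B-score: choline stimulus applied at its EC90 after an EC20 pre-addition; B-score computed on integrated fluorescence ratio after choline addition.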 The conditions noted are these: CHT-expressing cells, membrane potential dye, choline response, at 10 µM; hits give low values.
Turning to `COc1ccc(NC(=O)CN(C)C(=O)Cc2coc3cc(C)c(C)cc23)cc1`, the B-score entry is “inactive”.

As for `O=[N+]([O-])c1ccc(O)c(/C=N/Nc2ccccc2[N+](=O)[O-])c1`, the B-score entry was “inactive”.

In the case of `CC(C)Oc1ccc(CCC(=O)NNC(=S)NCc2ccccc2)cc1`, the B-score entry is “inactive”.

Take `COc1ccc(N2C(=O)C(Cc3ccccc3)NC2=S)cc1` (stereo not drawn): the B-score entry is “inactive”.

`CCOc1ccccc1N1CN(Cc2ccccc2)CNC1=S`: the B-score result is “inactive”.

On to `Cc1nn(C)c(C)c1NS(=O)(=O)c1ccc(OC(F)(F)F)cc1`, for which the B-score entry was “inactive”.

Regarding `S=C(Nc1cccc(Cl)c1)Nc1ccc2cn[nH]c2c1`, the B-score entry is “inactive”.

Consider `N=c1c2c(-c3ccccc3)c(-c3ccccc3)n(Cc3ccccc3)c2ncn1CCCO`, for which the B-score is -9.35 (active).

`COc1ccc(S(=O)(=O)N2CCOC23CCN(S(=O)(=O)c2ccc([N+](=O)[O-])cc2)CC3)cc1`: the B-score result was “inactive”.

In the case of `CCCCCCc1ccc(O)cc1O`, the B-score was -6.74 (active).

For the compound `Cc1ccc(C(=O)NCCN2CCOCC2)cc1C`, the B-score entry was “inactive”.

In the case of `OCCCNc1nccc(-c2cc(Nc3cccc(Cl)c3)ncn2)n1`, the B-score result is “inactive”.

On to `C=CCn1c(SCc2ccc(C(=O)NCCO)cc2)nc2ccccc2c1=O`, for which the B-score was -5.96 (active).

Regarding `COc1ccc(NS(=O)(=O)c2ccc(C)c(C(=O)N(C)Cc3ccc(OC)cc3OC)c2)cc1`, the B-score entry was “inactive”.

As for `Cc1ccc(C(=O)C(C)OC(=O)Cc2n[nH]c(=O)c3ccccc23)cc1C` (stereo not drawn), the B-score result is “inactive”.

`COCCCNC(=O)CN1C(=O)CSc2ccc(S(=O)(=O)N3CCOCC3)cc21`: the B-score entry was “inactive”.

On to `CC(=O)Nc1ccc(NC(=O)CSC2=NS(=O)(=O)c3ccccc3N2)cc1`, for which the B-score result was “inactive”.

On to `O=C(NCc1ccco1)C(=O)c1cn(CC(=O)N2CCCCCC2)c2ccccc12`, for which the B-score entry was “inactive”.

Consider `O=C(Nc1ccc2c(c1)CCC2)c1cccc(S(=O)(=O)N2CCN(c3ccc(F)cc3)CC2)c1`, for which the B-score entry is “inactive”.

Regarding `O=C(CCN1CCN(C/C=C/c2ccccc2)CC1)Nc1cccc(F)c1`, the B-score entry is “inactive”.

For the compound `COc1cccc(NC(=O)CSc2nccn(-c3ccc4c(c3)OCCO4)c2=O)c1`, the B-score result was “inactive”.

Consider `CC(=O)c1ccc(NC(=O)C2CCCN2S(=O)(=O)c2cccs2)cc1` (stereo not drawn), for which the B-score result is “inactive”.

For the compound `CC1CCN(C(=O)c2cccc(S(=O)(=O)N3CCCc4ccccc43)c2)CC1`, the B-score result was “inactive”.

In the case of `O=C(C1CCN(S(=O)(=O)c2ccc(Br)s2)CC1)N1CCN(C2CCCCC2)CC1`, the B-score entry is “inactive”.

Regarding `Cc1ccc(N(Cc2ccc(C(=O)Nc3ccccc3C(=O)NCc3ccco3)cc2)S(C)(=O)=O)cc1C`, the B-score result is “inactive”.

On to `CCOc1ccccc1Nc1ccc2nonc2c1[N+](=O)[O-]`, for which the B-score was -6.62 (active).

For the compound `COCCNc1nc(-n2nc(C)cc2C)nc2sc3c(c12)CCCC3`, the B-score is -4.98 (active).

With `COc1ccc2c(c1)OC(O)(C(F)(F)C(F)F)CC2=O` (stereo not drawn), the B-score is -5.18 (active).

As for `COc1ccc(C(=O)NNC(=S)NC(=O)c2ccccc2[N+](=O)[O-])cc1`, the B-score entry was “inactive”.

Turning to `CCOC(=O)c1cc2occc2n1CC(=O)N1CCN(C(=O)c2ccco2)CC1`, the B-score entry is “inactive”.

For `COc1ccccc1OCCCCCCN1CCN(C)CC1`, the B-score result is “inactive”.

For the compound `NC(=O)NCCCC(=O)O`, the B-score entry is “inactive”.

As for `Cc1ccc(CNC(=O)C(=O)c2cn(CC(=O)N3CCCC3)c3ccccc23)cc1`, the B-score result was “inactive”.

Take `CN(CC(=O)NCc1cccnc1)S(=O)(=O)c1cc(Cl)ccc1Cl`: the B-score result was “inactive”.

Consider `CCCCCN(C(=O)CCC(=O)OCC(=O)NC1CCC(C)CC1)c1c(N)n(CCCC)c(=O)[nH]c1=O` (stereo not drawn), for which the B-score result is “inactive”.

Turning to `C=CCOc1ccc(/C=C/C(=O)OCC(=O)NC(C)c2ccc(F)cc2)cc1` (stereo not drawn), the B-score entry is “inactive”.

`COc1ccccc1NC(=O)Nc1nc(CC(=O)Nc2ccccc2F)cs1`: the B-score entry is “inactive”.

For the compound `O=C(NNC(=O)c1cc(-c2ccccc2Cl)nc2ccccc12)c1csc(N2CCOCC2)n1`, the B-score entry was “inactive”.

`CC1CCN(c2ccc(-c3ccc(NC(=O)c4ccco4)cc3)nn2)CC1`: the B-score result is “inactive”.

For `OCCCNc1nc(-c2ccccc2)c2cc(Cl)ccc2n1`, the B-score entry was “inactive”.

In the case of `Cc1ccc(C)c(OCCC(=O)OCC(=O)NC(=O)NCc2ccccc2)c1`, the B-score result is “inactive”.

Consider `Cc1nc2ccccc2c(=O)n1-c1ccc(F)c(NC(=O)c2cccs2)c1`, for which the B-score entry is “inactive”.

As to `OC(CNCc1ccc2c(c1)OCO2)COc1ccccc1` (stereo not drawn), the B-score result was “inactive”.

As to `COc1ccc(C2=NOC(Cn3nc(C(=O)NCc4ccc5c(c4)OCO5)cc3-c3ccccc3)C2)cc1` (stereo not drawn), the B-score result was “inactive”.

As for `CCOc1ccc(S(=O)(=O)N2CCN(C(=S)NCC3CCCO3)CC2)cc1` (stereo not drawn), the B-score entry is “inactive”.

As to `CCCCn1c(N)c(N(CCC(C)C)C(=O)CC2OC(=O)c3ccccc32)c(=O)[nH]c1=O` (stereo not drawn), the B-score entry was “inactive”.

`CN(C)CCCN(C(=O)c1ccc(S(=O)(=O)N2CCCCCC2)cc1)c1nc2cc3c(cc2s1)OCCO3`: the B-score entry is “inactive”.

Turning to `CCCCC(=O)NNC(=S)NC(=O)C(c1ccccc1)c1ccccc1`, the B-score is -10.8 (active).

With `Cc1ccc(NC(=O)C2CC(=O)N(c3ccc4c(c3)OCCO4)C2)cc1S(=O)(=O)N1CCCCCC1` (stereo not drawn), the B-score entry was “inactive”.

With `COC(=O)CN1C(C)=Nc2ccc(Br)cc2C1c1ccccc1` (stereo not drawn), the B-score is -5.31 (active).

In the case of `COc1ccccc1CNC(=O)CCn1c(=O)sc2ccccc21`, the B-score result is “inactive”.

With `CCCCn1c(=O)c(C(C)=O)c(O)c2ccccc21`, the B-score entry is “inactive”.

Consider `Cc1n[nH]c(=O)c2c(NC(=O)CSc3ccccc3F)oc(C)c12`, for which the B-score entry was “inactive”.

For `CCN1C(=O)[C@H]2[C@@H](c3ccc(C)cc3)N3C(=O)N(c4cccc(Br)c4)C(=O)[C@@]3(CC)[C@H]2C1=O`, the B-score entry is “inactive”.

With `O=C(O)c1ccccc1C(=O)Nc1ccccc1[N+](=O)[O-]`, the B-score entry is “inactive”.

As for `Cc1nn(CC(=O)NCC2CCCO2)c(=O)c2cc3ccccc3n12` (stereo not drawn), the B-score is -5.7 (active).

On to `Cc1noc(C)c1CSCC(=O)Nc1ccc(Br)cc1Cl`, for which the B-score entry is “inactive”.

As to `Cc1sc2nc(CSCC(=O)NC3CCCCC3)[nH]c(=O)c2c1C`, the B-score entry is “inactive”.

In the case of `O=C(O)c1ccc(/C=N/NC(=O)c2ccc(Br)cc2)cc1`, the B-score entry was “inactive”.

Regarding `CCOC(=O)C(Cc1ccccc1)NC(=O)CCC(=O)c1ccc(OC)cc1` (stereo not drawn), the B-score result is “inactive”.

Turning to `Cc1cccc(NC(=O)c2nc(S(=O)(=O)Cc3ccccc3)ncc2Cl)c1`, the B-score entry is “inactive”.

Turning to `Cc1ccc(C(=O)NNC(=O)C(C)Oc2ccc3ccccc3c2)o1` (stereo not drawn), the B-score entry was “inactive”.

For the compound `COc1ccc(C(=O)NCC2CCCN2S(=O)(=O)c2cccs2)cc1OC` (stereo not drawn), the B-score entry was “inactive”.

For the compound `COc1ccccc1C(CNC(=O)c1cccc(NS(=O)(=O)c2ccc(Br)cc2)c1)N(C)C` (stereo not drawn), the B-score result is “inactive”.

Consider `Cc1ccc(NNC(=O)c2c(F)cccc2Cl)cc1Cl`, for which the B-score result was “inactive”.

Regarding `COc1ccc(/C=C2\SC(=S)N(CC(=O)NNC(=O)c3ccncc3)C2=O)cc1`, the B-score entry is “inactive”.

As to `CN(/N=C/c1ccccc1)C(=S)c1ccccc1`, the B-score result is “inactive”.

`O=C(Nn1c(SCc2ccc([N+](=O)[O-])cc2)nc2ccccc2c1=O)c1ccc(F)cc1`: the B-score result is “inactive”.

In the case of `O=C(CSC1=NS(=O)(=O)c2cc(F)ccc2N1)Nc1ccccc1F`, the B-score entry is “inactive”.

`O=C(NC1C2CC3CC(C2)CC1C3)c1ccc(N2CCNCC2)c([N+](=O)[O-])c1` (stereo not drawn): the B-score was -5.53 (active).

Take `COc1ccccc1/C=N/Nc1nc(C)c(C(C)=O)s1`: the B-score result was “inactive”.

In the case of `CC1CCC(NC(=O)c2ccc(N3CCCC3=O)cc2)CC1` (stereo not drawn), the B-score result is “inactive”.

With `CCNC(=O)CC1C(=O)N(c2ccc(F)cc2)C(=O)N1CCc1sccc1C` (stereo not drawn), the B-score is -5.75 (active).

Consider `COCCNC(=O)c1ccc(-n2c(SCc3cccnc3)nc3ccccc3c2=O)cc1`, for which the B-score result is “inactive”.

Take `CCN(CC)CCn1c2c(c(SCC(=O)Nc3nc4ccccc4s3)nc1=O)CCCC2`: the B-score result is “inactive”.

`O=C(NCC(c1ccco1)N1CCc2ccccc21)c1cccc(F)c1` (stereo not drawn): the B-score entry was “inactive”.

Consider `CN(CCO)c1ccc(/C=N/Nc2nncc3ccccc23)cc1`, for which the B-score result is “inactive”.

In the case of `COc1ccc(C(=O)NC(C)c2nccs2)cc1OC1CCN(C(C)C)CC1` (stereo not drawn), the B-score was -5.22 (active).

As for `CCN(CC)c1ccc(NC(=O)c2ccc(=O)[nH]c2)cc1S(=O)(=O)Nc1ccc(OC)cc1`, the B-score entry was “inactive”.

Regarding `O=[N+]([O-])c1cc(Cl)cc(/C=N/NC(=S)Nc2cc(S(=O)(=O)N3CCOCC3)ccc2Cl)c1O`, the B-score was -11.3 (active).

As for `CCN(CC(=O)Nc1c(F)cccc1F)C(=O)c1ccc(-c2ccccc2)cc1`, the B-score result was “inactive”.

In the case of `CCCCN(C1CCS(=O)(=O)C1)S(=O)(=O)c1ccc(C(C)C)cc1` (stereo not drawn), the B-score entry was “inactive”.

As to `Cc1ccc(C(=O)NC2CCCC(C)C2C)cc1S(=O)(=O)N1CCCCC1` (stereo not drawn), the B-score was -9.32 (active).

As to `Cc1cc(=O)[nH]c(SCc2cc(Cl)ccc2OC(F)F)n1`, the B-score entry is “inactive”.

`CCCNC(=O)c1ccc(N2CCC3(CC2)CC(c2cccc(Br)c2)=NO3)c(NC(=O)c2ccco2)c1`: the B-score result was “inactive”.

`Cc1ccc(S(=O)(=O)CC(=O)Nc2c(C)n(C)n(-c3ccccc3)c2=O)cc1`: the B-score entry was “inactive”.

Regarding `CC1CCC(CN2CCN=C2N(C)C)CC1` (stereo not drawn), the B-score result is “inactive”.

On to `O=C(NCCN1CCOCC1)c1ccc(/C=C2\Sc3ccccc3N(Cc3ccc(F)cc3)C2=O)cc1`, for which the B-score result is “inactive”.

Turning to `Cc1ccccc1OCC(=O)NNC(=O)c1ccc(-n2cncn2)c([N+](=O)[O-])c1`, the B-score entry was “inactive”.

For `O=C(Nc1cccnc1)c1cccc(S(=O)(=O)N2CCCC2)c1`, the B-score entry was “inactive”.

Consider `Cc1ccccc1-n1nnc2c(=O)oc3ccccc3c21`, for which the B-score is -6.25 (active).

In the case of `COc1ccc(C(=O)O)cc1S(=O)(=O)NCc1cccnc1`, the B-score result is “inactive”.

Turning to `O=C(Nc1cc(-c2ccccc2)nn1-c1ccccc1F)c1ccc([N+](=O)[O-])cc1`, the B-score result is “inactive”.

For `CCOC(=O)C1(CCOC)CCN(Cc2ccc(C(=O)OC)cc2)CC1`, the B-score is -7.63 (active).

Take `CC(C)(C)c1ccc(C(=O)CSc2ncn[nH]2)cc1`: the B-score was -5 (active).

Regarding `CC(C)CCn1c(CN(C)Cc2ccccc2)nc2c1c(=O)n(C)c(=O)n2C`, the B-score was -5.25 (active).

On to `Cc1ccccc1-n1c(C)cc(/C=N/NC(=O)c2ccc(CN3CCOCC3)cc2)c1C`, for which the B-score was -9.28 (active).

Take `COc1ccccc1C(=O)NNC(=O)CCN1C(=O)/C(=C\c2ccccc2)SC1=S`: the B-score result is “inactive”.

As for `CCc1ccc(OC(C)C(=O)Nc2ccc(S(=O)(=O)Nc3cc(C)on3)cc2)cc1` (stereo not drawn), the B-score result is “inactive”.

Take `Cc1ccc(S(=O)(=O)N2CCOCC2)cc1C(=O)Nc1ccccc1N1CCCC1`: the B-score result is “inactive”.

Consider `Cc1onc(-c2ccccc2Cl)c1C(=O)OCc1nnc(-c2ccccc2)o1`, for which the B-score entry was “inactive”.

In the case of `COc1ccc(S(=O)(=O)N2CCOC2CNC(=O)C(=O)NCc2ccncc2)cc1C` (stereo not drawn), the B-score result is “inactive”.

As to `CC(=O)N1CCN(S(=O)(=O)c2cccc(C(=O)NC3CCC(C)CC3)c2)CC1` (stereo not drawn), the B-score is -4.99 (active).
